The source made the active and inactive calls. Unless noted, the rule behind the calls is not given here.
What was measured:
[1] = HepG2 liver cancer cell viability effects, profiling panel, resazurin fluorescence, 24 h, PK04 Diversity Set (AID 1172); conditions: higher = more signal
[2] = basal S. cerevisiae growth modulation, no modifier, primary screen, OD600, strain BY4716, 24 h, basal condition (AID 1173); conditions: OD600, 24 h, higher = more signal, called active from +8 up or from −8 down
[3] = MM1S myeloma cell viability, profiling panel, resazurin fluorescence, basal, 24 h, PK04 Diversity Set (AID 1174); conditions: higher = more signal, called active from +8 up or from −8 down;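 note: MM1S multiple myeloma cell line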
[4] = molecular target: Dihydroorotate dehydrogenase (quinone), mitochondrial (Plasmodium falciparum (isolate 3D7)) (UniProt Q08210); assay: PfDHODH enzyme inhibitors, primary screen, biochemical, C-terminal His tag, absorbance 600 nm (AID 1175); conditions: DCIP absorbance 600 nm, higher = more signal, called active from +8 up or from −8 down;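 note: recombinant parasite enzyme with a five histidine tag at its C terminus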
Dihydroorotate dehydrogenase (quinone), mitochondrial (Plasmodium falciparum (isolate 3D7)), sequence (Q08210 whole entry, looked up): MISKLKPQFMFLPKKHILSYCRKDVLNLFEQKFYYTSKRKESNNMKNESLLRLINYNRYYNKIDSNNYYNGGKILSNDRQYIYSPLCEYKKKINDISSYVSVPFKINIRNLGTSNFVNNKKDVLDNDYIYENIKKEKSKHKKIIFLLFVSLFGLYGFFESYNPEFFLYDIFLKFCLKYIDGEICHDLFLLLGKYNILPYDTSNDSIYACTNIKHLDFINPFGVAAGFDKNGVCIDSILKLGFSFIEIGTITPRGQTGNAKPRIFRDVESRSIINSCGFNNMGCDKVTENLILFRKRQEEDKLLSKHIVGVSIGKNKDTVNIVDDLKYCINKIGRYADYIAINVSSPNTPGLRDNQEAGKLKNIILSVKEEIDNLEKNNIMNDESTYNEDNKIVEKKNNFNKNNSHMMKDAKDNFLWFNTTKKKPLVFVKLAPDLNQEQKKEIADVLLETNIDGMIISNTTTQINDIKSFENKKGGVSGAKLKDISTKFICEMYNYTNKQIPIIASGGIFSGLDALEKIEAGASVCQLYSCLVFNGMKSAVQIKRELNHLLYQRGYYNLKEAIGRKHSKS

[5] = P. aeruginosa biofilm formation inhibitors, primary screen, strain PAO1, LB-PBS medium, absorbance 600 nm (AID 1176); conditions: P. aeruginosa PAO1 growth/biofilm, A600, 12 h; higher = more signal
[6] = S. cerevisiae RM11-1a growth modifiers, primary screen, strain RM11-1a, OD600, basal, 24 h (AID 1177); conditions: OD600, 24 h, higher = more signal, called active from +8 up or from −8 down;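 note: cultures grown under basal conditions with no added stressor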
[7] = E. coli acrAB mutant growth effects, primary screen, E. coli filamentation inducers, strain DRC39, OD650, 24 h (AID 1178); conditions: higher = more signal, called active from +8 up or from −8 down;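 note: growth measured as culture turbidity by optical density at 650 nm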
[8] = E. coli acrAB mutant growth effects, primary screen, E. coli filamentation inducers, strain DRC39, OD650, 48 h (AID 1179);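 note: screen aims at cell division blockers that make cells filament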; conditions: E. coli DRC39 delta-acrAB growth, higher = more signal, called active from +8 up or from −8 down
[9] = RPMI8226 myeloma cell viability, profiling panel, resazurin fluorescence, basal, 24 h, PK04 Diversity Set (AID 1180); conditions: higher = more signal;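 note: RPMI8826 multiple myeloma cell line at 5000 cells per well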
[10] = molecular target: E3 ubiquitin-protein ligase XIAP (Homo sapiens) (UniProt P98170); assay: XIAP binders, primary screen, biophysical, small-molecule microarray, fluorescence 635 nm (AID 1181); conditions: small-molecule microarray binding, higher = more signal;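 note: score merges 667 nm emission and signal to noise over triplicate slides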
E3 ubiquitin-protein ligase XIAP (Homo sapiens), sequence (P98170 whole entry, looked up): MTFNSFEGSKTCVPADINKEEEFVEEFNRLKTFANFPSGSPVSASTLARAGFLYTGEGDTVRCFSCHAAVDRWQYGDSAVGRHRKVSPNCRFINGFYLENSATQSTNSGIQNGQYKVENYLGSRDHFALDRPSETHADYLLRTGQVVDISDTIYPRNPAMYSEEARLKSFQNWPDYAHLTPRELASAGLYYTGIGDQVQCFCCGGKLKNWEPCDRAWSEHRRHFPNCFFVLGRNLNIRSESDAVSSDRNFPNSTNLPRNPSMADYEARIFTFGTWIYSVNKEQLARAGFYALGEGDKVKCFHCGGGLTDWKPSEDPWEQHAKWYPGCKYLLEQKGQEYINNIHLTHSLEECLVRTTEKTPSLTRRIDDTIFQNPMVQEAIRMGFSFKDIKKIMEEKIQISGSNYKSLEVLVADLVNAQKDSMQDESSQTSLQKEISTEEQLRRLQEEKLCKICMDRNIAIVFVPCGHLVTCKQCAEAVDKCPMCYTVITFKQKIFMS

[11] = system: XIP peptide (Xip251-270) binding; assay: small-molecule binders of XIP peptide, primary screen, biochemical, small-molecule microarray, fluorescence 635/667 nm, 0.1 µg/mL protein (AID 1182); conditions: fluorescent protein binding, 635 nm, higher = more signal, called active from +8 up or from −8 down
XIP peptide (Xip251-270) = assay: small-molecule binders of XIP peptide, primary screen, biochemical, small-molecule microarray, fluorescence 635/667 nm, 0.5 µg/mL protein (AID 1183); conditions: small-molecule microarray binding, fluorescence 635 nm; higher = more signal
[12] = Plasmodium falciparum growth inhibition, primary screen, strain 3D7, DAPI fluorescence, 100 nL (AID 1184);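 note: parasites grown inside human red blood cells in medium with human serum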; conditions: P. falciparum 3D7 growth, 3 d, higher = more signal
[13] = molecular target: Homeobox protein Hox-A13 (Mus musculus) (UniProt Q62424); assay: inhibitors of HoxA13-DNA binding, primary screen, biochemical, fluorescence polarization, labeled oligonucleotide (AID 1185); conditions: 15 min, higher = more signal, called active from +8 up or from −8 down
Homeobox protein Hox-A13 (Mus musculus), sequence (Q62424 whole entry, looked up): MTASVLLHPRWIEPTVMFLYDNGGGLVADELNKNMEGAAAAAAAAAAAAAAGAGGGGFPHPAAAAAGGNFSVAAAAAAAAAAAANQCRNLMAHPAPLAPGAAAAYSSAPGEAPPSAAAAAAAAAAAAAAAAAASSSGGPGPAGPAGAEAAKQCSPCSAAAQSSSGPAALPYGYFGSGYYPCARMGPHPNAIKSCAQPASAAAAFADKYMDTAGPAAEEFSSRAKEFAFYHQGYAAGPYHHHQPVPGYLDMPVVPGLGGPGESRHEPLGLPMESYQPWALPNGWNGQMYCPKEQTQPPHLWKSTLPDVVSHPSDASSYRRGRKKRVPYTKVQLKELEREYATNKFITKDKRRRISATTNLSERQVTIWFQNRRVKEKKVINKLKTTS

[14] = inhibitors of hydroxyurea-induced Chk1 phosphorylation, primary screen, imaging, HeLa, phospho-Chk1 antibody, percent positive cells (AID 1186); conditions: hydroxyurea-induced phospho-Chk1 immunofluorescence imaging, higher = more signal
[15] = inhibitors of hydroxyurea-induced Chk1 phosphorylation, primary screen, imaging, HeLa, phospho-Chk1 nuclear intensity (AID 1187); conditions: hydroxyurea-induced phospho-Chk1 immunofluorescence imaging, higher = more signal

| SMILES | z-score [1] | z-score [2] | z-score [3] | composite z-score [4] | z-score [5] | z-score [6] | z-score [7] | z-score [8] | z-score [9] | composite z-score [10] | composite z-score [11] | composite z-score (XIP peptide (Xip251-270)) | z-score [12] | z-score [13] | z-score [14] | z-score [15] |
| --- | --- | --- | --- | --- | --- | --- | --- | --- | --- | --- | --- | --- | --- | --- | --- | --- |
| C=CCNC(=O)[C@@H]1[C@H]2C(=O)O[C@H](c3ccccc3)[C@H](c3ccccc3)N2[C@H](c2ccc(O)cc2)[C@@]12C(=O)Nc1ccc(C#CCNC(N)=O)cc12 | -0.361 | 0.295 (inactive) | 0.194 (inactive) | -0.433 (inactive) | 0.0485 (inactive) | 0.24 (inactive) | -0.0851 (inactive) | -0.124 (inactive) | 0.221 | -0.33 | 0.33 (inactive) | 0.0915 | -0.1 | -3.36 (inactive) | -0.0873 (inactive) | -0.0078 (inactive) |
| NC(=O)N1C(=O)C2C(C1=O)C1C=C(c3ccc(CO)cc3)C2C(c2cccs2)N1Cc1cccc(OC(F)(F)F)c1 (centres undefined) | -0.532 | -4.02 (inactive) | -0.683 (inactive) | -8.36 (active) | -0.79 (inactive) | -1.87 (inactive) | -5.27 (inactive) | -4.66 (inactive) | -0.452 | 0.278 | 0.0478 (inactive) | -0.814 | -2.86 | -1.04 (inactive) | 0.0422 (inactive) | 0.723 (inactive) |
| COCCOC(=O)N1C(=O)[C@@]2(c3ccccc31)[C@H](C(=O)N1CCc3cc(OC)c(OC)cc3C1)[C@H]1C(=O)O[C@H](c3ccccc3)[C@H](c3ccccc3)N1[C@@H]2c1ccc(OCCO)cc1 | -0.484 | 1.26 (inactive) | -0.13 (inactive) | -0.76 (inactive) | 2.41 (inactive) | 2.61 (inactive) | -0.259 (inactive) | 0.144 (inactive) | 0.549 | -0.0405 | 2.52 (inactive) | 0.8 | -2.33 | 1.9 (inactive) | 0.111 (inactive) | 0.55 (inactive) |
| C=CCC(OC(C)=O)[C@@H]1[C@@H](N(Cc2ccc(-c3ccccc3)cc2)C(=O)Cc2ccc(OC)cc2)c2cc(OCCCO)ccc2N1C(=O)Cc1ccc2ccccc2c1 (some centres undefined) | -0.978 | -0.34 (inactive) | -0.541 (inactive) | 0.0513 (inactive) | 0.562 (inactive) | -0.726 (inactive) | -0.39 (inactive) | -0.851 (inactive) | -0.798 | 0.098 | 1.46 (inactive) | -0.282 | -0.874 | -1.62 (inactive) | 0.802 (inactive) | 0.325 (inactive) |
| CCc1cccc(NC(=O)O[C@H]2[C@H](OC(=O)Nc3ccccc3-c3ccccc3)[C@@H](OC(=O)Nc3ccccc3-c3ccccc3)[C@@H](OC)O[C@@H]2CO)c1 | -4.43 | 0.972 (inactive) | -4.83 (inactive) | 0.153 (inactive) | 0.0279 (inactive) | 0.924 (inactive) | -1.04 (inactive) | -0.361 (inactive) | -5.09 | 0.19 | 1.04 (inactive) | 0.859 | -1.8 | -2.99 (inactive) | 0.167 (inactive) | 0.62 (inactive) |
| COC(=O)[C@]1(CCC(=O)OC(C)(C)C)N=C(c2ccc(OCCCO)cc2)O[C@@H]1c1ccccc1CN=[N+]=[N-] | -1.72 | 1.01 (inactive) | -5.09 (inactive) | 0.965 (inactive) | 1.53 (inactive) | 1.84 (inactive) | 0.637 (inactive) | -0.721 (inactive) | -4.68 | -0.0773 | 1.52 (inactive) | 0.767 | -2.03 | -0.506 (inactive) | 0.121 (inactive) | -0.0667 (inactive) |
| O=C1C[C@]2(c3ccc([N+](=O)[O-])cc3)C(=O)N(CC(F)(F)F)c3cc(CO)ccc3[C@H]2N1C1CCCCC1 | 0.0882 | 0.434 (inactive) | 0.679 (inactive) | -1.69 (inactive) | -0.686 (inactive) | -0.0434 (inactive) | 0.235 (inactive) | 0.16 (inactive) | 0.964 | -0.273 | -0.0975 (inactive) | 0.0582 | -0.762 | -1.39 (inactive) | -0.219 (inactive) | -0.125 (inactive) |
| O=C1N[C@@H](Cc2ccccc2)C(=O)N2[C@@H]1C[C@@H](C(=O)O)[C@H]2c1cccc(OCCO)c1 | -1.6 | 0.165 (inactive) | -0.0089 (inactive) | -2.58 (inactive) | 0.0499 (inactive) | 0.346 (inactive) | 0.395 (inactive) | 0.993 (inactive) | -0.277 | -0.102 | 0.779 (inactive) | 0.465 | 0.193 | -3.04 (inactive) | -0.22 (inactive) | 0.101 (inactive) |
| C=CCNC(=O)[C@H]1[C@@H]2C(=O)O[C@@H](c3ccccc3)[C@@H](c3ccccc3)N2[C@@H](c2ccccc2OCCO)[C@]12C(=O)Nc1ccc(C#CCCO)cc12 | -0.349 | 1.22 (inactive) | -0.942 (inactive) | 2.6 (inactive) | 0.462 (inactive) | 2.33 (inactive) | -0.393 (inactive) | -0.445 (inactive) | -0.969 | 1.02 | 0.749 (inactive) | 0.369 | -2.08 | -3.91 (inactive) | -0.677 (inactive) | -1.24 (inactive) |

Reference: PubChem BioAssay
